An excerpt weighted towards active compounds, which were near 17% of everything screened.
DT40 TDP1 no CPT – qHTS for Inhibitors of human tyrosyl-DNA phosphodiesterase 1 (TDP1): qHTS in cells in absence of CPT. Potency, µM (series often up to 46.2 µM), most hits filed as inhibitors. 420,000 compounds, 15% hits. AID 686978, 2013. DT40 Tdp1-/- hTDP1 cells, no CPT, ATP luminescence, 48 h; note: nearly all actives have a fitted effect of over 55% in size
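Chicken DT40 Tdp1-/- cells complemented with human TDP1, screened without camptothecin (DMSO vehicle only), 400 cells/well. Compounds pin-transferred, cells incubated at 37 °C for at least 48 hr. Growth read as ATP-dependent luminescence (CellTiter-Glo, 30 min at RT).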
DT40 TDP1 CPT – qHTS for Inhibitors of human tyrosyl-DNA phosphodiesterase 1 (TDP1): qHTS in cells in presence of CPT; chicken DT40 Tdp1-/-;hTDP1 cells + 20 nM CPT, ATP luminescence, 48 h; Potency, µM (highest dose often 46.2 µM), most hits filed as inhibitors; 420,000 compounds, 12% hits; AID 686979, 2013; note: nearly all actives have a fitted effect of over 55% in size
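Chicken DT40 Tdp1-/- cells complemented with human TDP1, 400 cells/well, exposed to compounds plus 20 nM camptothecin for at least 48 h at 37 C; viability read as ATP content by CellTiter-Glo luminescence.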
HT1080 IDH1KD tx – qHTS for induction of synthetic lethality in tumor cells producing 2HG: qHTS for the HT-1080-IDH1KD cell line; AID 686971, 2013; Potency, µM (titrated, usually from 46.1 µM), usual class: cytotoxic; HT-1080 IDH1 knockdown viability, ATP luminescence, 48 h; 360,000 compounds, 2% hits
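Using the IDH1-knockdown HT-1080 line run in the same batch and compound series as the NT line, viability after 48 h at 37 °C was determined by CellTiter-Glo luminescence and expressed as % activity.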
TGFb inhibitor – qHTS for Inhibitors of TGF-b | Potency, µM (highest dose often 46.1 µM), most hits filed as inhibitors | AID 588855, 2011 | HepG2 CAGA-GFP TGF-b/SMAD3 reporter, GFP fluorescence, 18 h; TGF-beta stimulated, 500 pg/mL final | 410,000 compounds, 1.2% hits; note: nearly all actives have a fitted effect of over 65% in size
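Using HEPG2 CAGA-GFP reporter cells at 1000 cells/well, we pinned test compounds, stimulated with recombinant TGF-beta (500 pg/mL final) and measured total well GFP after 18 h.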
HT1080NT lethal – qHTS for induction of synthetic lethality in tumor cells producing 2HG: qHTS for the HT-1080-NT fibrosarcoma cell line | HT-1080-NT fibrosarcoma viability, CellTiter-Glo ATP luminescence, 48 h | Potency, µM (titrated, usually from 46.1 µM), usual class: cytotoxic | 360,000 compounds, 1.6% hits;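 note: NT is the 2HG producing partner of a matched IDH1 knockdown line; nearly all actives have a fitted effect of over 55% in size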
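Viability of the 2HG-overproducing fibrosarcoma line after 48 hours of compound exposure at 37 degrees C was determined by luminescence with CellTiter-Glo, and concentration-effect curves were then fitted and categorized.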
HepG2 viability – qHTS for Inhibitors of TGF-b: Cytotox Counterscreen; HepG2 CAGA-GFP viability, ATP luminescence, 18 h; Potency, µM (titrated, usually from 46.1 µM), actives largely listed as cytotoxic; 410,000 compounds, 0.76% hits
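HepG2 CAGA-GFP cells (1000/well, DMEM with 1% FBS) received compound, then TGF-beta at 500 pg/mL final, and were incubated 18 hours at 37 degrees C. Viability was read by CellTiter-Glo luminescence. Media-only wells were set as complete cell-killing and DMSO as no toxicity.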
Each line names hits and unclear results; the compound was inactive in the other large screens. Calls come from the whole dose curve; as a rule, active = well fitted curve in the direction sought with a large enough effect; inconclusive = small, poorly fitted or top-dose-only effect, or another doubt; inactive = no such curve, though single readings can be large; an effect the other way counts as inactive or inconclusive.

CCC(=O)C1=C(c2cccc(OC)c2)N(C(=O)CC)n2c(nnc2C2CCCCC2)S1	DT40 TDP1 no CPT 12µM, DT40 TDP1 CPT 8.2µM (no result: HT1080 IDH1KD tx, HT1080NT lethal)
Cc1cccc(C)c1OCc1cc(C(=O)N2CCC(c3ccncc3)CC2)no1	DT40 TDP1 no CPT 5.17µM, DT40 TDP1 CPT 9.2µM, TGFb inhibitor inconclusive, HT1080NT lethal inconclusive
O=C(Nc1cccnc1)c1cccc(S(=O)(=O)N2CCc3ccccc32)c1	DT40 TDP1 no CPT inconclusive, DT40 TDP1 CPT 26µM
CCn1nc(C)cc1C(=O)NC1CCCc2c1cnn2-c1cc(F)cc(F)c1 (configuration not stated)	DT40 TDP1 no CPT 18µM, DT40 TDP1 CPT inconclusive
Cc1cc(N2CCN(c3ccccc3)CC2)n2ncnc2n1	DT40 TDP1 no CPT inconclusive
N#C/C(=C\c1ccc(Cl)cc1Cl)c1nc(-c2cccc(Cl)c2)cs1	none (no result: HT1080 IDH1KD tx, HT1080NT lethal)
O/N=C(/C[n+]1ccsc1)c1ccc(I)cc1	DT40 TDP1 no CPT 3.5µM, DT40 TDP1 CPT 5µM (no result: HT1080 IDH1KD tx, HT1080NT lethal)
O=C(CC(c1ccccc1)c1ccccc1O)NCCc1ccccc1 (configuration not stated)	DT40 TDP1 no CPT inconclusive
CC(C)CCNc1ncnc2c1nnn2Cc1ccccc1Cl	none
O=C(CSc1nnc(CNC(=O)c2ccco2)o1)Nc1cccc(F)c1	none
O=C1CCN(C(=O)c2ccccc2)C2CCCCC12 (configuration not stated)	none
CCOC(=O)CNc1nc(C(C)(C)C)nc2c1nnn2Cc1ccccc1Cl	DT40 TDP1 no CPT 26µM, DT40 TDP1 CPT inconclusive
Cc1ccc(Cl)cc1N1CCN(C(=O)Cc2csc(Nc3nc(=S)[nH]c4ccccc34)n2)CC1	DT40 TDP1 no CPT 15µM, DT40 TDP1 CPT 13µM
Cc1ccc(C)c(NC(=S)/C(=C(\[O-])c2ccc(Cl)s2)[n+]2ccccc2)c1	none
Cc1ccc(Cl)cc1NC(=O)c1cnn2c(C(F)F)cc(-c3ccccc3)nc12	none (no result: HT1080 IDH1KD tx, HT1080NT lethal)
Cc1cccc2sc(N(CCCN(C)C)C(=O)c3nc4ccccc4s3)nc12	DT40 TDP1 no CPT 13µM, DT40 TDP1 CPT 13µM
COc1ccc(CN(C)C(=O)c2[nH]c(C)c(C(C)=O)c2C)cc1F	DT40 TDP1 no CPT 15µM, DT40 TDP1 CPT inconclusive
CSc1nc(N)nc2c1ncn2Cc1ccccc1	DT40 TDP1 no CPT inconclusive, DT40 TDP1 CPT inconclusive
Cc1ccccc1N(C)C(=O)c1noc2c1COc1ccccc1-2	DT40 TDP1 no CPT 15µM, DT40 TDP1 CPT 23µM (no result: HT1080 IDH1KD tx, HT1080NT lethal)
CCOC(=O)C1=CN(Cc2cccc(F)c2)S(=O)(=O)N(CC)C1c1ccc(F)c(Cl)c1 (configuration not stated)	DT40 TDP1 no CPT inconclusive, DT40 TDP1 CPT inconclusive
CCn1ncc(C2=NOC(C(=O)NCc3ccc(Cl)cc3)C2)c1C (configuration not stated)	DT40 TDP1 no CPT 5.8µM, DT40 TDP1 CPT 5.8µM, HT1080 IDH1KD tx 6.3µM, HT1080NT lethal 4.5µM
CC(=O)Nc1nc2ccccc2[nH]1	none
O=C(/C=C/c1cccs1)Nc1sc2c(c1C(=O)O)CCCC2	HT1080 IDH1KD tx inconclusive
COc1cccc(Cn2c(=O)n(Cc3ccco3)c(=O)c3oc4ccccc4c32)c1	DT40 TDP1 no CPT 23.1µM, DT40 TDP1 CPT inconclusive (no result: HT1080 IDH1KD tx, HT1080NT lethal)
